Shown are actives, neighbours in structure and some others; about 2.4% of the full set was active somewhere.
POLK inh = inhibitors of human DNA polymerase kappa | Potency, µM (series often up to 107 µM), without a hit: at the top dose activity, negative = inhibition, most hits filed as inhibitors | purified Pol kappa, fluorescent DNA synthesis assay, 10 min | 0.53% of 400,000 active; also: % is scaled to controls: 0 for no effect and ±100 for the full control effect
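Kinetic fluorescence readout at 0 and 10 min followed reaction start with substrate at 50 nM final. Beforehand, enzyme (10 nM Pol kappa) stood 15 min with compound at room temperature; buffer-only wells were negative controls.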
POLH inh = blocks human DNA polymerase eta activity. Q9Y253. recombinant Pol eta, fluorescent DNA replication assay. Potency, µM (doses to about 114 µM), inactives show at the top dose activity change, negative = inhibition, hits mostly inhibitors. 1.2% of 390,000 active; also: % is scaled to controls: 0 for no effect and ±100 for the full control effect
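Pol eta at 10 nM preincubated with compounds 15 min at room temperature; reaction started with fluorescent substrate (50 nM final) and read kinetically at 0 and 10 min.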
KAT2A inh = blocks human GCN5L2 histone acetyltransferase. 0.21% of 390,000 active. Potency, µM (series often up to 58.9 µM), for the others: at the highest dose activity change, negative = inhibition, usual class: inhibitors. GCN5L2 HAT assay, ThioGlo1 CoA-SH fluorescence; also: % is scaled to controls: 0 for no effect and ±100 for the full control effect
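GCN5L2 (20 nM) in 50mM HEPES pH 7.5, 0.1mM EDTA, 0.01% Tween-20 preincubated 15 min with compounds at room temperature. Reaction started with H3(1-25) 75uM, acetyl-CoA 70uM, ThioGlo1 50uM; CoA-thiol fluorescence (Ex340/Em540) read at 0 and 20 min.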
Pol beta inh = inhibitors of human DNA polymerase beta; P06746; Pol beta primer extension/strand displacement, fluorescence kinetic; Potency, µM (highest dose often 114 µM), for inactives: at the highest dose activity change, negative = inhibition, most hits filed as inhibitors; 1.3% of 340,000 active; AID 485314; also: % is scaled to controls: 0 for no effect and ±100 for the full control effect
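Pol beta (10 nM) was preincubated with compound for 15 min at room temperature. The reaction was then started with 50 nM substrate and read immediately and after a further 10 min at room temperature.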
POLI inh = blocks human DNA polymerase iota activity. 1% of 390,000 active. AID 588590. Pol iota fluorescent replication assay, 10 min. Potency, µM (highest dose often 115 µM), inactives show top-dose activity, negative = inhibition, most hits filed as inhibitors
Target sequence (Q9UNA4 whole entry, looked up): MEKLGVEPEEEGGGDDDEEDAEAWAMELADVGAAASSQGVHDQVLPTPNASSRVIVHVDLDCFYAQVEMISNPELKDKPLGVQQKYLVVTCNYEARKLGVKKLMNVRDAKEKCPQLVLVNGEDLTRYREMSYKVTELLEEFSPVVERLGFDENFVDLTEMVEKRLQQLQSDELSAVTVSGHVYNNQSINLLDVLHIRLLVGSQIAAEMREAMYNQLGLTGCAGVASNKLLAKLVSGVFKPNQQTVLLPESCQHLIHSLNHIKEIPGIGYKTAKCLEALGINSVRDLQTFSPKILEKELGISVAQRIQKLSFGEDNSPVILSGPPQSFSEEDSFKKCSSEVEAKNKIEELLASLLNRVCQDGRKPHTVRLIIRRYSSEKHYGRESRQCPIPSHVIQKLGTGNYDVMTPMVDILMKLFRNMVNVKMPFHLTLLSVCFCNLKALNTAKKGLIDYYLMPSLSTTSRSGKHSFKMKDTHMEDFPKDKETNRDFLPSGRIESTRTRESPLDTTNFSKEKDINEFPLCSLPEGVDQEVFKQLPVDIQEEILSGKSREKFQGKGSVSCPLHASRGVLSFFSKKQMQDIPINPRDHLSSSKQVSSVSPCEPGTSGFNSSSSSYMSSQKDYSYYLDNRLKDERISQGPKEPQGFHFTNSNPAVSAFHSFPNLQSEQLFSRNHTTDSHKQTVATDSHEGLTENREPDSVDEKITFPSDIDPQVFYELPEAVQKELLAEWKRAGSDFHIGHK
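Pol iota at 10 nM preincubated 15 min with compounds at room temperature; reaction started with fluorescent substrate, 50 nM final. Fluorescence read kinetically at 0 and 10 min; buffer-only wells as negative control.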
GLS inhibitor = blocks human kidney-isoform glutaminase activity. O94925. GLS enzymatic activity, qHTS titration. Potency, µM (doses to about 45.5 µM), for the others: at the top dose activity change, negative = inhibition, most hits filed as inhibitors. 0.21% of 410,000 active; also: % is scaled to controls: 0 for no effect and ±100 for the full control effect
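hKGA in 45 mM KH2PO4 pH 8.2, 0.02% Tween-20 with pin-transferred compounds; 1 mM L-glutamine (stock) plus glutamate oxidase/HRP/Amplex Red coupling added. Fluorescence read initially and after 30 min at RT.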
The depositor's hits bear a star; ? = inconclusive; . = not tested or not shown; [ ] = another dose, or the depositor's remark. Calls follow the shape of the dose curve; as a rule, active = well fitted inhibition curve with a large enough effect; inconclusive = small, poorly fitted or top-dose-only effect, or another doubt; inactive = no such curve, though single readings can be large or run the other way. Potency is read from the fitted curve at half-maximal effect.

SMILES	POLK inh	POLH inh	KAT2A inh	Pol beta inh	POLI inh	GLS inhibitor
Cc1cnc(C(=O)OCC(=O)Nc2ncc(Cl)cc2Cl)cn1	-18%	50µM*	-9%	.	?	-5%
CCc1ccc(NC(=O)CS(=O)CC(=O)Nc2ccc(F)cc2F)cc1 (stereo unspecified)	-22%	-4%	-3%	40µM*	?	-3%
CN1CCN(c2ncncc2-c2ccc(N(C)C)cc2)CC1	-6%[60.1 µM]	.	-6%	.	.	.
CCN(c1ccc(OC)cc1)S(=O)(=O)c1nnc(NC(=O)COc2ccc(C)cc2)s1	-16%	-2%	?	7.9µM*	-6%	4%
C(=C\c1ccnc2ccccc12)/c1ccc(N2CCN(c3ccc(/C=C/c4ccnc5ccccc45)cc3)CC2)cc1	-5%	.	.	.	10%	.
C=CCOc1ccc(/C=C2\C(=N)N3N=C(S(=O)(=O)CC)SC3=NC2=O)cc1OC	-4%	40µM*	-3%	-3%	?	?
COc1ccc(-n2c(Cc3cccn3C)nnc2SCC(=O)NCc2ccc(F)cc2)cc1	12%	-23%	-9%	-26%	52%	0%
CCn1ccc2cc(S(=O)(=O)N3CCC(C(=O)NCc4ccc(F)cc4)CC3)ccc21	-13%[60.1 µM]	-20%	4%	23%	21%	2%
Cc1cc(Cl)cc(Cl)c1OCC(=O)NCc1ccco1	-43%	20µM*	-6%	40µM*	?	3%
CCCS(=O)(=O)c1c(S(=O)(=O)CCC)c2cc(C(C)(C)C)ccn2c1C(=O)c1ccccc1	-16%	89µM*	-5%	2%	32%	-1%
c1ccc(Cc2nnc3sc(-c4ccco4)nn23)cc1	79µM*	25µM*	-11%	-15%	40µM*	-14%
O=C(O)COc1ccc(/C=C/c2ccc3cccc([N+](=O)[O-])c3n2)cc1	?	20µM*	-9%	1%	?	28%
Cc1cccc(OCC(=O)Nc2cc(C)c(O)c(-c3nc4ccccc4o3)c2)c1	-5%	.	.	.	25%	.
CCSc1ncc(Cl)c(C(=O)Nc2sc3c(c2C(=O)NCCOC)CCCC3)n1	-15%	.	.	.	2%	.
CCCCn1c(/C=C/c2ccco2)nc2ccccc21	-10%	?	-3%	8.9µM*	?	-14%
COC(=O)CCC(=O)OC1(C)C(=O)C2=CN(CCc3ccccn3)C(c3ccc(OC)cc3)=CC2=C(Br)C1=O (stereo unspecified)	-16%	32µM*	.	.	?	2%
CC(C)(C)c1ccc(C(=O)NCC(c2cccs2)S(=O)(=O)c2ccc(F)cc2)cc1 (stereo unspecified)	-16%[60.1 µM]	-17%	-17%	8%	-18%	5%
COc1ccc(-n2sc3ccc(F)cc3c2=O)cc1	-9%	9%	2.8µM*	.	?	?
Nc1c(C(=O)Nc2nccs2)sc2nc(-c3cccs3)cc(C(F)(F)F)c12	1%	?	-10%	45µM*	-12%	1%
COc1cc(O)ccc1-c1nc2cc(C)ccn2c1Nc1ccccc1C	-25%	-11%	-16%	-9%	3%	2%
O=c1c(-c2ccc(O)cc2)coc2cc(O[C@@H]3O[C@H](CO)[C@H](O)[C@H](O)[C@H]3O)ccc12	14%[60.1 µM]	.	-17%	.	.	.
CN1C(=O)c2ccc(Oc3ccccc3)cc2C1=O	5%	1%	.	.	50%	4%
CC/C(=C\c1ccc(C(=O)OC)cc1)c1cc(OC)cc2oc3ccccc3c12	8%	.	.	.	26%	.
Cc1cc(C)c(S(=O)(=O)n2cnc(C)c2)c(C)c1	-1%	-6%	-5%	-2%	6%	0%
O=C(N/N=C/c1cc(Br)ccc1O)c1ccncc1	6%	-20%	-12%	32%	2%	18%
SMILES	POLK inh	POLH inh	KAT2A inh	Pol beta inh	POLI inh	GLS inhibitor
O=[N+]([O-])c1ccc(N2CCN(c3ccc(O)cc3)CC2)cn1	-5%	-17%	1%	0%	50%	10µM*
Cc1cc(Br)ccc1OCC(=O)NNC(=O)C(=O)Nc1ccccc1	-19%	-16%	-4%	28µM*	?	2%
OCC1(O)OC[C@@H](O)[C@H](O)[C@@H]1O (stereo partly specified)	.	.	.	.	.	-6%
CCCc1nn2c(=O)cc(COC(=O)c3cccc(NC(=O)c4cccs4)c3)nc2s1	-7%[60.1 µM]	-1%	5%	3.5µM*	?	8%
CCn1c(CSc2nnc(-c3cccnc3)n2-c2ccccc2C)nc2cc(C(=O)O)ccc21	.	.	0%	3.5µM*	.	.
CCC(=O)Nc1ccc(NC(=S)NC(=O)/C=C/c2ccco2)cc1	-24%	?	-16%	-27%	?	-5%
O=C(Nc1ccc(N2CCOCC2)cc1)Nc1ccc2nc(-c3ccco3)c(-c3ccco3)nc2c1	-18%	-18%	-13%	5µM*	0%	2%
Cc1ccsc1C=Nc1ccc(O)cc1	89µM*	14µM*	0%	?	13µM*	28%
CCc1ccc(C(=O)c2cn(CC(=O)Nc3ccc4c(c3)OCCO4)c3ccc(CC)cc3c2=O)cc1	-8%	-7%	0%	?	24%	-8%
CN1/C(=C/c2cc[n+](C)c3ccccc23)C=Cc2ccccc21	-17%	-18%	-24%	32µM*	27%	-10%
Cc1cc(C)cc(-n2c(C)cc(C(=O)C(=O)Nc3nnc(C)s3)c2C)c1	-20%	-5%	-5%	-18%	-5%	14%
CC1=C(C(=O)OCc2ccc(C)cc2)C(c2ccccc2C(F)(F)F)CC(=O)N1 (stereo unspecified)	-24%	-12%	-2%	25%	8%	-6%
Cc1ccccc1OC(=O)CSc1nnc(-c2ccc3c(c2)OCO3)o1	8%	-19%	-9%	4%	27%	-2%
C=CCOc1c(Cl)cc(CNc2ccc(C)c(Cl)c2)cc1OC	.	.	-1%	21%	.	.
CC(C)(C)C(=O)c1sc2nc(-c3cccs3)cc(C(F)(F)F)c2c1N	2%	-11%	-14%	3%	8%	1%
CSc1ccc(/C=C/C(=O)NC(=O)c2ccccc2O)cc1	-40%	-23%	50%	35µM*	?	2%
CCc1ccc(-c2cc(C(=O)N/N=C/c3ccccn3)[nH]n2)cc1	-8%	-17%	-9%	-4%	125%	1%
S=c1ccss1	?	.	25µM*	.	.	.
N#C/C(=C/c1cccn1-c1cccc(C(=O)O)c1)c1ccc(F)cc1	?	25µM*	-22%	32µM*	25µM*	-8%
COc1ccc(/C=C/C(=O)CC(=O)/C=C/c2cccc(O)c2OC)cc1O	?	.	-6%	.	.	.
CC(=O)Nc1ccc(NC2=CC(=O)c3ccccc3C2=O)cc1	-10%	?	17%	-15%	58%	-10%
